# Sampled rows, rich in hits. Any-hit rate of the full collection: about 1.3%.
# LANA-H2B inh = blocks KSHV LANA binding to histone H2A/H2B; Q9QR71; cell-free LANA-H2A/H2B peptide, fluorescence polarization; inhibition, % (no concentration beside the values); 0.6% of 320,000 active; AID 2629; in the data active = inhibition mostly above about 10%, no sharp cut-off; inactive = mostly below about 6.7%
# Keap1 Nrf2 FP = disrupts human Keap1 binding to Nrf2 peptide; 0.15% of 340,000 active; inhibition, % at 9.4 µM; AID 504523; Keap1 Kelch-Nrf2 peptide fluorescence polarization, 1536-well; Q14145; in the data active = inhibition above about 12%;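 note: human Keap1 Kelch domain with fluorescein labeled Nrf2 9mer peptide probe; 0% = neutral control wells and 100% = peptide positive control; higher means more block of Keap1 binding to Nrf2 peptide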
# Cardiac RTF inh = cardiac RTF calcium desensitization; P19429+P45379; IANBD-labeled cardiac RTF, Ca2+ fluorescence; inhibition, % at 7.15 µM; 0.12% of 340,000 active;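 active = inhibition above the mean inhibition of all tested compounds plus 3 SD, cut at about 17% in these data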;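 note: assay run at fixed EC70 calcium of 1.6 mM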
# E coli Lon inh = inhibits E. coli Lon protease | 0.42% of 360,000 active | purified E. coli Lon protease, fluorescence polarization | inhibition, % at 7.94 µM | AID 602123; in the data active = inhibition above about 13%, passing the limit was not always enough;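 note: 0% = enzyme with probe and DMSO and 100% = no enzyme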
# RTF Ca sens act = increases calcium sensitivity of human cardiac regulated thin filaments | P19429+P45379 | IANBD-labeled TnC RTF fluorescence at EC20 calcium; 0% EC20 calcium, 100% full calcium | activation, % at 7.2 µM | 0.24% of 340,000 active | AID 493008;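 active = activation above the mean over all tested compounds plus 3 SD, cut at about 30% in these data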;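 note: rise in fluorescence read as greater calcium sensitivity of cardiac thin filaments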
# C-LANA FP = blocks KSHV LANA C-terminal domain binding to DNA; AID 504423; inhibition, % at 9 µM; 0.078% of 340,000 active; MBP-C-LANA/FAM-LBS DNA binding, fluorescence polarization;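 active = highest replicate inhibition at or above 60% at 9 µM, even if other replicates fall short; inactive = all replicates below 60% inhibition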;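 note: 0% = neutral control wells and 100% = 4 µM acridine orange control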
# The depositor's hits bear a star; i = inactive; u = inconclusive; x = not tested or not shown; + = active, no number.
SMILES,LANA-H2B inh,Keap1 Nrf2 FP,Cardiac RTF inh,E coli Lon inh,RTF Ca sens act,C-LANA FP
CCCCc1ccc(Nc2nc(N3CCOCC3)nc(N3CCOCC3)n2)cc1,21*,0,-7,4,-7,0
Cn1nc(C(F)(F)F)cc1-c1ccc(/C=C(\C#N)C(=O)c2ccccc2)s1,20*,u,-3,-4,5,-5
CCOC(=O)c1ccc(NS(=O)(=O)c2ccc3c(c2)oc(=O)n3C)cc1,32*,-1,0,3,4,0
CCN(C[C@H]1N[C@@](Cc2ccccc2)(C(=O)OC)[C@H]2C(=O)N(Cc3ccccc3)C(=O)[C@@H]12)S(=O)(=O)c1ccc(OC(F)(F)F)cc1,+,0,-5,6,-4,1
COc1ccc2nc(C)cc(NCc3ccc(F)cc3)c2c1,-31,-140,-79,-225,69*,-25
Cc1ccc(NC(=O)NCCCN2CCCC2=O)cc1C,2,0,-5,3,-6,-1
Cc1ccccc1Nc1ncccc1C(=O)N1CCOCC1,0,1,-8,57*,1,-2
Cc1ccc(-c2nnn(CCC(=O)N3CCCCC3C)n2)cc1 (stereo unspecified),9,-4,4,-14,-4,-2
CCCCn1c(N)c(N(CC(C)C)C(=O)CCNC(=O)c2ccc(Cl)cc2)c(=O)[nH]c1=O,7,3,-4,-10,-4,-1
Cc1ccc(/C=C2\Oc3c(ccc(O)c3CN3CCN(CCO)CC3)C2=O)cc1,6,-13,-38,-50,32*,17
Cc1ccc(C(=O)/C=C/c2c[nH]c3ccccc23)cc1,7,-5,-5,-7,1,-1
CN1CCC(N2CCN(C3CN(Cc4cn(Cc5cccc(C(F)(F)F)c5)nn4)S(=O)(=O)C3)CC2)CC1 (stereo unspecified),x,x,x,-2,x,x
COc1ccc(C(=O)Nc2nnc(S(=O)(=O)Cc3ccccc3)s2)cc1,0,0,6,-3,2,-2
COC(=O)C1CCN(C(=O)c2ccc(Cl)c(S(=O)(=O)NCc3cccnc3)c2)CC1,43*,1,-7,-9,-2,1
CC(C)c1nc(SCC(=O)N2CCCCCC2)c2c(=O)n(C)c(=O)n(C)c2n1,53*,2,-1,-10,-6,-2
COc1cc(CN2CCC(n3nccc3NC(=O)c3ccc4c(c3)OCO4)CC2)ccc1O,47*,-7,-1,4,-1,-1
CC(C)C(c1nnnn1C1CCCCC1)N1CCOCC1 (stereo unspecified),19*,6,-11,-16,-4,0
COc1ccc(C(=O)Nc2nnc(S(=O)(=O)Cc3ccc(F)cc3)s2)cc1,18*,2,-2,5,-8,0
CCN(CC)C(=O)Cn1c(C)c(/C=C/c2cc[n+](C)cc2)c2ccccc21,-133,-136,-137,i,87*,x
Cc1cc(NC(=S)Nc2cccnc2)ccc1Br,4,-3,-2,2,0,-1
CC1=CC(=O)C(C(C)=Nc2ccccc2[N+](=O)[O-])C(=O)O1 (stereo unspecified),x,3,-1,-14,-2,0
CCc1nnc(N/N=C/c2cc(Br)c(O)cc2O)n1N,-10,-5,-3,4,3,0
CN(Cc1ccccc1)C(=O)CSc1nc2cc(C(=O)N3CCC(C(N)=O)CC3)ccc2c(=O)n1-c1ccccc1,5,x,x,x,x,x
CCOc1ccccc1NC(=O)COC(=O)c1ccc2ccccc2n1,111*,-2,0,-6,1,-2
O=c1c([N+](=O)[O-])cccn1Cc1cccc(Br)c1,1,-5,-7,-5,7,-2
COC(=O)C1=C(C)NC(C)=C(C(=O)OCC2CCCO2)C1c1ccc(Cl)c([N+](=O)[O-])c1 (stereo unspecified),-6,3,-14,-9,9,0
COc1ccc(CCNC(=O)c2ccc3nc(-c4ccco4)c(-c4ccco4)nc3c2)cc1OC,-6,5,20*,-4,-4,10
O=C(NCc1ccc(Cl)cc1)C1CCN(c2cnccn2)CC1,-1,1,-13,12,30*,0
Cc1cc(OC(C)C(=O)N2CCN(c3ccc(F)cc3)CC2)c2c(C)c(C)c(=O)oc2c1 (stereo unspecified),2,-2,4,10,2,-1

# Screening data: PubChem BioAssay, several laboratories
